# Sampled rows, rich in hits. Any-hit rate of the full collection: about 3.6%.
# BoNT-F LC inh: inhibitors of Botulinum neurotoxin F light chain protease | Multiplex microsphere protease cleavage assay, flow cytometry | inhibition, % at 10 µM | 360,000 compounds, 0.22% hits; in the data active = inhibition above about 35%, passing the limit was not always enough; inconclusive = no clear call, values can overlap the other calls; also: plate controls were buffer without enzyme for full effect and enzyme alone for no effect
# BoNT A protease: BoNT A light chain protease inhibition | multiplex microsphere protease substrate cleavage, flow cytometry | inhibition, % at 10 µM | 360,000 compounds, 0.17% hits | AID 588499; also: plate controls were buffer without enzyme for full effect and enzyme alone for no effect
# Autofluor counter: counter-screen for toxin protease inhibitors: compound fluorescence; fluorescence intensity (test concentration not listed); AID 624483; 360,000 compounds, 3.1% hits; compound autofluorescence counterscreen, microsphere flow cytometry; hits give high values; in the data active = fluorescence intensity above about 16000; inconclusive = no clear call, values can overlap the other calls
# Anthrax LF prot: anthrax lethal factor protease inhibition. multiplex microsphere protease cleavage assay, LF. inhibition, % at 10 µM. 360,000 compounds, 0.12% hits; also: plate controls were buffer without enzyme for full effect and enzyme alone for no effect
# MazF activator: MazEF (E. coli) toxin RNase activation; P0AE70; FAM/BHQ RNA-DNA oligo cleavage fluorescence, 5 h; activation, % at 20 µM; 350,000 compounds, 0.32% hits; AID 504720; in the data active = activation above about 50%
# * hit, by the source's call; u = inconclusive; x = no result shown. Rule as the data show it, unless noted: active = inhibition above about 30%; inconclusive = no clear call, values can overlap the other calls; inactive = below that.
SMILES,BoNT-F LC inh,BoNT A protease,Autofluor counter,Anthrax LF prot,MazF activator
N#Cc1ccc(NC(=O)COC(=O)CCc2nc3ccccc3c(=O)[nH]2)cc1,-127,-26,26617*,-15,-3
CCOC(=O)c1sc(=S)n(-c2ccc(F)c(F)c2)c1N,-4,-5,21634*,0,-1
O=c1c2ccccc2cnn1-c1ccc2ccccc2c1,-10,-9,23123*,-2,3
CC1CCCCN1C(=O)NC12CC3CC(CC(C3)C1)C2 (centres undefined),2,0,22908*,0,2
CSCCC(NC(=O)c1ccco1)C(=O)Nc1ccc(C)c(S(=O)(=O)N2CCOCC2)c1 (centres undefined),u,u,8196,u,5
COc1ccc(CNC(=O)CSc2nnc(-c3ccc(NC(C)=O)cc3)n2C)cc1,3,5,17726*,-7,-4
COc1ccc(F)cc1S(=O)(=O)N1CCN(c2ccccn2)CC1,u,-1,3792,8,2
Cn1ncc2c1NC(c1ccc(F)cc1)SCC2=O (centres undefined),-2,0,3700,1,2
NC(=O)CSc1n[nH]c(=O)n1CCc1ccccc1,-11,-4,4411,-5,6
Cc1ccc(S(=O)(=O)NCCOCCNS(=O)(=O)c2ccc(C)cc2)cc1,0,0,16362*,2,-1
N#CCc1c(C#N)c(N)nc(N2CCN(c3ccc(F)cc3)CC2)c1C#N,-6,-1,12133,1,8
Cc1sc(NC(=O)CSc2ncn(-c3ccccc3)n2)nc1-c1ccccc1,0,1,16319*,-1,2
COc1cc(Cl)c(C)cc1Nc1ncccn1,-8,-1,5794,-4,-4
N#Cc1nc(-c2ccccc2F)oc1NCc1ccccc1,-10,-1,5810,3,0
c1ccc(-c2nnc(CSc3nnc(-c4cccs4)o3)o2)cc1,4,1,22467*,-3,2
COc1ccc(/C=C/C(=O)N2CCC(c3ccccc3)C2)cc1 (centres undefined),-2,-1,2023,1,4
FC(F)(F)c1nnc2sc(-c3ccccn3)nn12,25,0,4464,-5,9
O=C(COc1ccc2ccccc2c1)N1c2ccccc2Sc2ccccc21,-6,-7,22677*,1,-5
O=C(OCCN1C(=O)c2cccc3c(N4CCOCC4)ccc(c23)C1=O)c1cccc(Cl)c1,x,x,x,x,-904
Cc1sc2nc(SCC(=O)OC(C)C)n(C)c(=O)c2c1C,-6,-2,11032,-11,4
CCOC(=O)c1c(C)[nH]c(C)c1C(=O)COC(=O)[C@@H](NC(=O)c1ccccc1OCC)C(C)C,-3,-2,23944*,-4,-5
Cc1cc(NC(=O)c2ccc(Cl)cc2)cc(C)c1OCC(=O)N1CCOCC1,2,2,5898,2,4
COc1ccc(N2CCN(C(=O)CSc3nnc4c(C)cc5cc(C)ccc5n34)CC2)cc1,-4,-1,23987*,-1,15
COc1ccc(C2C(C(=O)O)CC(=O)N2C2CCCCC2)cc1 (centres undefined),2,u,20476*,1,2
CC1=C(C(=O)N2CCOCC2)CC(CC(=O)NC(c2ccccc2)c2ccccc2)C(=O)N1Cc1ccc(F)cc1 (centres undefined),3,0,3409,2,1
SMILES,BoNT-F LC inh,BoNT A protease,Autofluor counter,Anthrax LF prot,MazF activator
CC(C)CCN(C(=O)Nc1ccccc1)C(C)c1cccs1 (centres undefined),-5,-1,20892*,-3,-6
CCOC(=O)C1CCN(C(=O)Cc2c(F)cccc2Cl)CC1,1,0,10285,2,-1
COc1ccccc1-c1ccc2c(c1)C(C)(Cc1cccc(C#N)c1)C(=O)N2 (centres undefined),1,0,3855,5,x
COc1cc(C(=O)O)ccc1OCc1c(C)noc1C,-2,-1,21283*,0,-1
CCOc1ccc2nc(NC(=S)NCc3ccccc3)sc2c1,2,2,20242*,0,-3
Cc1oc(-c2ccccc2F)nc1CS(=O)CC(=O)NC1CCCC1 (centres undefined),-1,1,5376,-1,6
CCn1c(=O)cc(OCC(=O)Nc2cc(C)ccn2)c2ccccc21,1,0,22556*,-1,4
O=c1[nH]c2cc3c(cc2cc1CN(Cc1cccnc1)Cc1nnnn1Cc1ccco1)OCCO3,4,2,7366,1,54*
COC(=O)c1ccc(CN2C(=O)NC(CC(C)C)C2=O)cc1 (centres undefined),-5,-1,4753,-11,12
CCOc1ccc(-c2nc(C#N)c(N3CCN(CC)CC3)o2)cc1,0,u,19650*,-2,-2

# Screening results deposited in PubChem by several laboratories.
